# Screening data (PubChem)
# Sampled rows, rich in hits. Any-hit rate of the full collection: about 19%.
# IL1B secr inh – inhibitors of inflammasome signaling (IL-1 beta secretion) | THP-1 LPS/ATP IL-1B secretion, AlphaLISA, 16 h; stronger effect = lower value | activity change, % at 57.5 µM | 360,000 tested, 4.7% active | AID 743279; in the data active = activity change below about -50%; inconclusive = mostly about -30% to -49%
#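 Secreted IL-1B measured by AlphaLISA bead assay after 16 h compound exposure of THP-1 cells; compounds (final up to 57.5 uM) added 1 h before LPS (250 ng/mL) and ATP (1.25 mM) stimulation; lower signal means less secretion.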
# HT1080 IDH1KD tx – kills HT-1080 cells with IDH1 knockdown | 360,000 tested, 2% active | Potency, µM (doses to about 46.1 µM), inactives show at the top dose activity, negative = toxicity, most hits filed as cytotoxic | AID 686971 | HT-1080 IDH1 knockdown viability, ATP luminescence, 48 h;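 also: potency is read from the fitted curve at half-maximal effect; 0% = DMSO wells and -100% = cell-free medium wells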
#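 After a 2 h attachment period, IDH1KD HT-1080 cells took pin-transferred compound for 48 h at 37 °C; ATP-based luminescence after 10 min room-temperature reagent incubation reported viability.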
# TDP1 cell noCPT – qHTS for Inhibitors of human tyrosyl-DNA phosphodiesterase 1 (TDP1): qHTS in cells in absence of CPT | 420,000 tested, 15% active | DT40 Tdp1-/- hTDP1 cells, no CPT, ATP luminescence, 48 h | Potency, µM (highest dose often 46.2 µM), for the others: at the top dose activity change, negative = growth inhibition, actives largely listed as inhibitors; also: potency is read from the fitted curve at half-maximal effect; nearly all actives have a fitted effect of over 55% in size
#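 No-CPT arm: Tdp1-/-;hTDP1 DT40 cells (400/well) plus compounds, incubated ≥48 hr at 37 °C. Readout CellTiter-Glo luminescence.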
# HT1080NT lethal – kills 2HG-producing HT-1080-NT fibrosarcoma cells; HT-1080-NT fibrosarcoma viability, CellTiter-Glo ATP luminescence, 48 h; Potency, µM (series often up to 46.1 µM), for the others: at the top dose activity, negative = less viability, hits mostly cytotoxic; 360,000 tested, 1.6% active; AID 686970;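 also: NT is the 2HG producing partner of a matched IDH1 knockdown line; potency is read from the fitted curve at half-maximal effect; 0% = DMSO-treated cells and -100% = media-only wells without cells; nearly all actives have a fitted effect of over 55% in size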
#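 Luminescent CellTiter-Glo readout after 48 hours of compound exposure at 37 degrees C defined viability of HT-1080-NT cells. Activity was normalized to DMSO wells and cell-free media wells; concentration-response curves were fitted and assigned curve classes.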
# DT40 TDP1 CPT – DT40-hTDP1 cell growth loss with CPT | chicken DT40 Tdp1-/-;hTDP1 cells + 20 nM CPT, ATP luminescence, 48 h | Potency, µM (titrated, usually from 46.2 µM), inactives show at the highest dose activity change, negative = growth inhibition, most hits filed as inhibitors | 420,000 tested, 12% active | AID 686979; also: potency is read from the fitted curve at half-maximal effect; nearly all actives have a fitted effect of over 55% in size
#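 Chicken DT40 Tdp1-/- cells stably complemented with human TDP1 were seeded at 400 cells/well in medium containing 20 nM camptothecin, exposed to pin-transferred compounds, and grown at 37 °C for at least 48 hr. Viability was read as ATP luminescence.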
# * marks the source's active call; other numbers are inactive results; ? = inconclusive; nt = no result given; [ ] = another dose, or the depositor's remark. Unless noted, calls follow the shape of the dose curve; as a rule, active = well fitted curve in the direction sought with a large enough effect; inconclusive = small, poorly fitted or top-dose-only effect, or another doubt; inactive = no such curve, though single readings can be large; an effect the other way counts as inactive or inconclusive. Unless noted, % is scaled to controls: 0 for no effect and ±100 for the full control effect.
SMILES,IL1B secr inh,HT1080 IDH1KD tx,TDP1 cell noCPT,HT1080NT lethal,DT40 TDP1 CPT
N#CCCCSC1=C(C#N)C(c2ccccc2Cl)CC(=O)N1 (stereo unspecified),-9.3,-1.9%,?,-1.3%,?
CC(C)c1ccc(OCC(O)CNC(C)c2ccccc2)cc1 (stereo unspecified),-85.5*,18.4µM*,16.4µM*,23.1µM*,16.4µM*
CCOc1ccc(-n2c(=O)c3c4c(sc3n(Cc3cccc(Cl)c3)c2=O)CCCC4)cc1,nt,nt,-6.2%,nt,-17.4%
O=C(NCc1ccc(C(F)(F)F)cc1)c1cccc2c(-c3ccc(F)c(F)c3)coc12,-1.7,-14.8%,?,-21.4%,?
Cn1c(SCc2ccccc2F)nc2ccccc2c1=O,-19.3,-19.1%,?,-20.6%,-12.7%
CCCc1nc2sc3c(=O)n(N)cnc3c2c2c1CCCC2,17.0,8.3%,9.2µM*,-2.0%,11.6µM*
C/C(=N\NC(=O)c1ccn(C)n1)c1ccc(NC(=O)C2CCCC2)cc1,58.5,-0.3%,18.4µM*,8.1%,-13.6%
Cc1cccc(NC(=O)CSc2nc(C)c(CC(=O)c3ccc(Br)cc3)c(C)c2C#N)c1C,58.2,?,14.6µM*,-12.9%,13µM*
COc1ccc(CNCc2cn(-c3cccc(F)c3)nc2-c2ccc(C)o2)cc1,-86.5*,?,16.4µM*,-12.7%,?
CCCCN(C)CC(O)Cn1cc(/C=C/C(=O)c2cccs2)c2ccccc21 (stereo unspecified),-56.2*,3.8%,?,0.0%,18.4µM*
COc1cccc(CNCCOCCO)c1OC,5.8,12.1%,-1.6%,21.6%,8.5%
COc1cccc(-c2cc(C(=O)NCCCn3ccnc3)no2)c1,9.7,9.5%,-17.9%,3.7%,-8.2%
O=C(NCCc1ccccc1)c1c2c(nc3ccccc13)C(=O)N(C1CCCCC1)C2,nt,nt,18.4µM*,nt,11.6µM*
CCSc1nnc2c(n1)OC(c1cc(OC)c(OC)c(OC)c1)Nc1ccccc1-2 (stereo unspecified),nt,nt,-13.6%,nt,-0.9%
CCCCNC(=O)O[C@H]1C[C@@H]2CCN3C(=O)CCC[C@H]([C@H]1Cc1ccccc1)[C@H]23,-0.3,-5.6%,?,12.9%,-0.1%
CC(C)(C)c1ccc(NC(=O)C(=O)C2C(=O)Nc3ccccc32)cc1 (stereo unspecified),29.4,2.1%,13µM*,-0.9%,?
COc1ccc(C(=O)N/N=C(\C)c2ccc3c(c2)C2C=CCC2C(c2ccccc2)N3)cc1 (stereo unspecified),-5.0,-1.4%,14.6µM*,-5.3%,?
Cc1ccc(-c2nc(SCC(=O)NCC3CCCO3)c3c(=O)n(C)c(=O)n(C)c3n2)cc1 (stereo unspecified),nt,nt,-15.8%,nt,-25.3%
CC(NC(=O)c1cc(=O)[nH]c2ccccc12)c1ccccc1 (stereo unspecified),14.1,3.0%,-92.1%,1.8%,?
COC(=O)[C@@]1(Cc2ccccc2)[C@H]2C(=O)N(C)C(=O)[C@H]2[C@H]2CN=C(SCc3ccccc3)N21,3.7,2.1%,?,3.7%,14.6µM*
CCCCCc1c(C)c(C#N)c2nc3ccccc3n2c1-n1ccnc1C,52.7,10.0%,-14.4%,14.2%,-16.1%
Cc1ncc2c(c1CNC(=O)c1cncs1)CCN(C(=O)c1ccc(C(F)(F)F)cc1)C2,nt,nt,-14.4%,nt,-15.1%[9.04 µM]
Cc1nn(-c2ccccc2)c(N)c1-c1ccccc1,-2.5,10.9%,11.1%,11.4%,3.3%
CCc1ccc(N(C(C)=O)c2nc(CCl)cs2)cc1,-22.8,-8.4%,10.3µM*,-2.4%,-10.1%
O=C(NC12CC3CC(CC(C3)C1)C2)c1ccc(-c2cccc(Cl)c2)o1,5.4,-8.7%,?,-6.9%,?
SMILES,IL1B secr inh,HT1080 IDH1KD tx,TDP1 cell noCPT,HT1080NT lethal,DT40 TDP1 CPT
COc1ccc(-c2onc(C)c2C)cc1S(=O)(=O)NCCc1ccco1,-22.0,?,-28.4%,?,?
COc1ccc(Cc2c(-c3ccc(OC)c(OC)c3)nc3cc(C)c(Br)c(C)n23)c(C)c1,7.3,?,?,-26.4%,?
COc1cccc(CNCc2ccccn2)c1OC,0.0,2.9%[9.24 µM],18.4µM*,-4.8%,-21.6%
C/C(=N\NC(N)=S)C1C2C3CC4C5CC(C42)C1C53 (stereo unspecified),-19.1,-7.5%,10.3µM*,-23.6%,?
Nc1nnc(SCC(=O)N2CCc3ccccc3C2)s1,14.3,13.4%,-20.9%,0.4%,0.8%
COc1ccc(C)cc1NC(=O)CSc1nnc(-c2cc3cccc(OC)c3o2)n1N,62.7,?,16.4µM*,?,?
CCOc1ccc(OCCC(=O)OCC(=O)N2CCN(S(=O)(=O)c3ccc(C)cc3)CC2)cc1,-72.9*,-15.0%,14.6µM*,?,14.6µM*
Cc1ccc(Cn2c(C)c(C(=O)NCC(C)C)sc2=O)cc1,-24.3,-0.9%,?,3.2%,?
CNc1nc(NCc2ccc(N(C)C)cc2)c2sccc2n1,28.9,?,16.4µM*,?,18.4µM*
O=S(=O)(c1cccc(Cl)c1)N1CCC(c2nc3ccccc3[nH]2)CC1,-13.5,-7.3%,18.4µM*,-5.5%,20.6µM*
CCN(CC)S(=O)(=O)c1ccc2c(c1)c(=O)c(C(=O)N1CCN(c3cc(Cl)ccc3C)CC1)cn2C,nt,nt,?,nt,16.4µM*
CCOc1ccc(-c2nc(N)ncc2Oc2cccc(OC)c2)c(O)c1,?,?,18.4µM*,-25.0%,?
Cn1c(N2CCC(C(N)=O)CC2)nc2c1c(=O)n(Cc1ccc(Br)cc1)c(=O)n2C,16.8,-3.7%,-22.3%,6.3%,-10.4%
CCc1nc(Sc2nnnn2-c2ccccc2)c2c3c(sc2n1)CCCC3,-81.1*,3.1%,18.4µM*,9.6%,16.4µM*
CC1=C(C(=O)OC2CCCC2)C(c2coc3ccccc3c2=O)C2=C(CC(C)(C)CC2=O)N1 (stereo unspecified),-11.4,?,?,?,16.4µM*
N#CCC(=O)Nc1ccc(C(=O)OCC(=O)C23CC4CC(CC(C4)C2)C3)cc1,14.5,-0.2%,?,-3.5%,-29.3%
Cc1ccc2c(CNC3CCCC3)c(C(=O)O)n(Cc3ccc(F)cc3)c2c1,nt,nt,-18.1%,nt,-6.8%
COc1ccc(NC(=S)NCCc2ccccc2)c(OC)c1,-2.1,?,?,?,?
CC(C)NC(=O)Cn1c(SCC(=O)N2CCc3ccccc3C2)nc2ccccc21,0.2,7.6%,-10.9%,13.6%,-3.5%
CCN1CCN(c2ccc(S(=O)(=O)N3CCCCC3)cc2N)CC1,15.2,8.9%,20.7%,5.2%,-17.0%
